Test results taken from PubChem BioAssay AID1159580 (chemical genetic matrix, 2015).
Hit rate of the full screen: of about 5,500 compounds, about 2,000 (36%) were called active. Inconclusive results (about 18%) are left out. Rule as the data show it: active = normalized growth mostly below about 0.91 (no sharp cut-off); inconclusive = no clear call, values can overlap the other calls; inactive = mostly above about 0.92. The list shows a part of the results.

Assay: chemical genetic growth profiling, strain panel (AID 1159580);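 also: tested at 20 µM; growth read once vehicle control cultures reached saturation at 30 °C; 1 = growth at the plate median or of vehicle wells; lower values mean less growth of the strain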
Settings: S. cerevisiae deletion strains, growth OD
[1] = locus YAL040C, strain CLN3, active compounds read low
[2] = locus YCL061C, strain MRC1 (second series), active compounds read low
[3] = locus YDR150W, strain NUM1, active compounds read low
[4] = locus YER002W, strain NOP16, active compounds read low
[5] = locus YNL175C, strain NOP13, active compounds read low
[6] = locus YNL197C, strain WHI3, active compounds read low
[7] = locus YNL224C, strain SQS1, active compounds read low
[8] = locus YOR083W, strain WHI5 (second series), active compounds read low
[9] = locus YPL241C, strain CIN2, active compounds read low

Measured: normalized growth

NCCCC(O)(P(=O)(O)O)P(=O)(O)O
active: locus YPL051W, strain arl3, active compounds read low 0.899
inactive: locus YAL021C, strain ccr4, active compounds read low 0.993 | locus YAL026C, strain drs2, active compounds read low 0.983 | locus YAL030W, strain snc1, active compounds read low 0.993 | locus YBL061C, strain skt5, active compounds read low 0.978 | locus YBR009C, strain hhf1, active compounds read low 0.988 | locus YBR023C, strain chs3, active compounds read low 0.992 | locus YBR171W, strain sec66, active compounds read low 0.953 | locus YBR231C, strain swc5, active compounds read low 0.977 | locus YBR279W, strain paf1, active compounds read low 0.981 | locus YCL011C, strain gbp2, active compounds read low 0.997 | locus YCL016C, strain dcc1, active compounds read low 0.984 | locus YCL061C, strain MRC1, active compounds read low 0.976 | locus YCL069W, strain vba3, active compounds read low 0.991 | locus YCR088W, strain abp1, active compounds read low 0.972 | locus YDL005C, strain med2, active compounds read low 0.99 | locus YDL040C, strain nat1, active compounds read low 0.989 | locus YDR001C, strain nth1, active compounds read low 0.983 | locus YDR069C, strain doa4, active compounds read low 1 | locus YDR137W, strain rgp1, active compounds read low 1 | locus YDR159W, strain sac3, active compounds read low 1 | locus YDR195W, strain ref2 0.943 | locus YDR297W, strain sur2, active compounds read low 0.991 | locus YDR334W, strain swr1, active compounds read low 0.967 | locus YDR335W, strain msn5, active compounds read low 0.99 | locus YDR392W, strain spt3, active compounds read low 0.964 | locus YEL003W, strain gim4, active compounds read low 0.989 | locus YEL037C, strain rad23, active compounds read low 0.978 | locus YEL061C, strain CIN8 (second series), active compounds read low 0.973 | locus YER015W, strain faa2, active compounds read low 0.987 | locus YER016W, strain bim1, active compounds read low 0.984 | locus YER111C, strain swi4, active compounds read low 0.978 | locus YER155C, strain BEM2 (second series), active compounds read low 0.968 | locus YFR010W, strain ubp6, active compounds read low 0.968 | locus YGL167C, strain pmr1, active compounds read low 0.98 | locus YGL173C, strain kem1, active compounds read low 0.959 | locus YGL227W, strain vid30, active compounds read low 0.97 | locus YGL240W, strain doc1, active compounds read low 0.995 | locus YGL253W, strain hxk2, active compounds read low 0.977 | locus YHR013C, strain ard1, active compounds read low 0.97 | locus YHR027C, strain rpn1, active compounds read low 0.983 | locus YHR030C, strain SLT2, active compounds read low 0.979 | locus YHR079C, strain IRE1, active compounds read low 0.968 | locus YHR142W, strain chs7, active compounds read low 0.972 | locus YJL092W, strain hpr5, active compounds read low 0.972 | locus YJL095W, strain BCK1 (second series), active compounds read low 0.985 | locus YJL095W, strain BCK1, active compounds read low 1 | locus YJL115W, strain asf1, active compounds read low 0.976 | locus YJL129C, strain trk1, active compounds read low 0.964 | locus YJL154C, strain vps35, active compounds read low 0.974 | locus YJL164C, strain tpk1, active compounds read low 0.996 | locus YJL166W, strain qcr8, active compounds read low 1 | locus YJL187C, strain SWE1, active compounds read low 0.991 | locus YJR066W, strain TOR1, active compounds read low 0.952 | locus YKL160W, strain elf1, active compounds read low 0.99 | locus YKR026C, strain gcn3, active compounds read low 0.98 | locus YKR091W, strain srl3, active compounds read low 0.981 | locus YLL001W, strain dnm1, active compounds read low 0.987 | locus YLL026W, active compounds read low 0.995 | locus YLL041C, strain sdh2, active compounds read low 1.01 | locus YLR027C, strain aat2, active compounds read low 1 | locus YLR113W, strain HOG1, active compounds read low 1 | locus YLR221C, strain rsa3, active compounds read low 0.99 | locus YLR258W, strain gsy2, active compounds read low 0.998 | locus YLR262C, strain YPT6 (second series), active compounds read low 0.973 | locus YLR320W, strain mms22, active compounds read low 0.987 | locus YLR342W, strain FKS1, active compounds read low 0.978 | locus YLR357W, strain rsc2, active compounds read low 0.975 | locus YLR370C, strain arc18, active compounds read low 0.976 | locus YLR384C, strain iki3, active compounds read low 0.978 | locus YML120C, strain ndi1, active compounds read low 0.989 | locus YMR058W, strain fet3, active compounds read low 0.977 | locus YMR125W, strain sto1, active compounds read low 0.978 | locus YMR129W, active compounds read low 0.99 | locus YMR205C, strain PFK2, active compounds read low 0.996 | locus YMR231W, strain pep5, active compounds read low 0.962 | locus YNL071W, strain lat1, active compounds read low 0.985 | locus YNL183C, strain NPR1, active compounds read low 0.978 | locus YNL209W, strain ssb2, active compounds read low 0.982 | locus YNL248C, strain rpa49, active compounds read low 0.985 | locus YNL322C, strain KRE1 (second series), active compounds read low 0.98 | locus YNR049C, strain mso1, active compounds read low 0.987 | locus YOR001W, strain rrp6, active compounds read low 0.983 | locus YOR070C, strain gyp1, active compounds read low 0.972 | locus YOR080W, strain dia2, active compounds read low 0.979 | locus YOR083W, strain WHI5, active compounds read low 0.99 | locus YOR106W, strain vam3, active compounds read low 0.956 | locus YOR231W, strain MKK1, active compounds read low 0.989 | locus YOR265W, strain rbl2, active compounds read low 0.995 | locus YOR270C, strain vph1, active compounds read low 0.965 | locus YOR290C, strain snf2, active compounds read low 0.98 | locus YPL078C, strain atp4, active compounds read low 0.976 | locus YPL106C, strain sse1, active compounds read low 0.983 | locus YPL240C, strain hsp82, active compounds read low 0.992 | locus YPL256C, strain CLN2, active compounds read low 0.973

NCCCP(=O)(O)O
inactive: [1] 1.04 | [2] 0.998 | [3] 1.01 | locus YDR363W, strain ESC2, active compounds read low 0.956 | [4] 0.981 | locus YGR229C, strain SMI1, active compounds read low 0.984 | [5] 0.978 | [6] 0.979 | [7] 1 | [8] 0.98 | locus YPL055C, strain LGE1, active compounds read low 1.02 | [9] 0.995

CP(=O)(O)CCCN
inactive: [1] 1 | [2] 1 | [3] 0.983 | [4] 0.994 | locus YNL153C, strain GIM3, active compounds read low 0.99 | [5] 0.996 | [6] 1.02 | [7] 0.98 | [8] 1.01 | [9] 0.989
